These results are taken from the supplement of paper PMC6555819.

This assay relates to LXRa:RXRa (NR concentration 270 nM, RXRa partner concentration 90 nM). Nature of the assay: PBM binding z-score (relative to random genomic background probes); higher = stronger binding; sequences stand for … in GC…GCGATTGACAGCGTAGAATGAAGG
In a few lines: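 The probes on custom Agilent 4×180K protein-binding microarrays were double-stranded, with 34-nt variable regions bearing direct-repeat seeds, single-nucleotide variants, half-site ablations and random human genomic background sequences. Incubation lasted 1 h with ligand-free nuclear receptor dimers in PBS pH 7.4, 2% milk, 0.02% Triton X-100, 1 mM DTT, 0.2 mg/mL BSA and 0.4 mg/ml salmon testes DNA. Antibodies against each partner (one per run) detected bound dimers, and fluorescence scans were regression-normalized. Binding z-scores take the random background probes as reference.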
In turn, CCTACTGGGCCAACGTCATTGATCAGTCAAAGCA gave a PBM binding z-score of -0.496. CCGACTCGGGCAGAAAGGTTACCATACCATCCGG showed a PBM binding z-score of 0.698. CCTTCTGGGCCACGAAAGGTCATTGATTCAGTGA: the PBM binding z-score amounted to 5.51. As for ACTAGCAGGCCGAGGGTCACTCAAGATTAGTCCG, the figure is 1.52. Sequence CCTATTAGTTGACCATAAGGGCAACCGAAGCTCG registered a PBM binding z-score of 0.988. In the case of ACTATTAGTTGACTTACGGCAACCGATACGACGC it was 0.066. As for CCGGCTAGGTCAATGGTCAGCTAAAGCAGCTCGC, the figure is 1.98; as for TCTAGCAGGCCAGAGGGTCGCTCAAGAGGTACGG, -0.514. As for ACTTCCGGGTCAACGAGGTTATAGCACGCGTATA, the figure is 4.46; as for CCGACTGAGGCATAAGGTTACCATAAGCCAGCCC, 2.01; as for GGAACGAGGGCAAGTTGACAGCAGAGTTTGATGG, 0.43. Consider CCAGACTGGTGAGAAGGTAACTCAGCCTCGATTA, for which the PBM binding z-score is -0.491. In the case of CGTCCAAGGTCAGAGAGGTCAGTGGATGCCGAGT it was 5.17; in that of TCGGACAGGTGAAGGTAACTCAGGTACGCAGTCG, 1.52; in that of GCTATTAGTTGAAAGGGCAACCGAATGATTCTCG, 0.733.

Consider ACAGACAGGTGATGAAGGTGACTCAGGCTATCAT, for which the PBM binding z-score worked out at 0.0616. As for ACTATTAGTTGAGACGATGGCAACCGATAGGTTG, the figure is -0.267; as for ACACCAAGGTGATCGTGAGGTCGTTGATACTAAC, 1.28. TGAATGAGGTTATAAAATCAGGGAACGTTGCAAA: the PBM binding z-score stood at 0.908.

Consider TATACAGGGTCAAAAGCCAGAGTACGAATGTCGA, for which the PBM binding z-score was 5.72.

For the sequence ACTTACGGGTCACCGAGGTTATAGCACGCGTATA, the PBM binding z-score is 5.59. As for TCTGGTAGGTCAGTTGGTCAGCTAACGAGCTGCC, the figure is 1.41.
